Reference: PubChem BioAssay AID493168 (National Center for Advancing Translational Sciences (NCATS), 2011)
Results filed as inconclusive are left out. Activity calls are given as the source filed them. The call rests on the fitted dose curve; in most records, active means well fitted inhibition curve with a large enough effect; inconclusive means small, poorly fitted or top-dose-only effect, or effect the other way; inactive means flat fitted curve, though single readings scatter.

target: Ubiquitin carboxyl-terminal hydrolase 2 (Homo sapiens) (UniProt O75604); assay: Confirmation Assay for Inhibitors of Ubiquitin-specific Protease USP2a Using CHOP2 as the Reporter; conditions: USP2 core, Ub-CHOP2 coupled reporter fluorescence; series mostly up to 38.3 µM; activity change, negative = inhibition: at the top concentration; further: nearly all actives have a fitted effect of over 55% in size;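 on activity change, negative = inhibition: plate controls were DMSO wells for no effect and full inhibition by NEM control for full effect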
Sequence (O75604 whole entry, looked up): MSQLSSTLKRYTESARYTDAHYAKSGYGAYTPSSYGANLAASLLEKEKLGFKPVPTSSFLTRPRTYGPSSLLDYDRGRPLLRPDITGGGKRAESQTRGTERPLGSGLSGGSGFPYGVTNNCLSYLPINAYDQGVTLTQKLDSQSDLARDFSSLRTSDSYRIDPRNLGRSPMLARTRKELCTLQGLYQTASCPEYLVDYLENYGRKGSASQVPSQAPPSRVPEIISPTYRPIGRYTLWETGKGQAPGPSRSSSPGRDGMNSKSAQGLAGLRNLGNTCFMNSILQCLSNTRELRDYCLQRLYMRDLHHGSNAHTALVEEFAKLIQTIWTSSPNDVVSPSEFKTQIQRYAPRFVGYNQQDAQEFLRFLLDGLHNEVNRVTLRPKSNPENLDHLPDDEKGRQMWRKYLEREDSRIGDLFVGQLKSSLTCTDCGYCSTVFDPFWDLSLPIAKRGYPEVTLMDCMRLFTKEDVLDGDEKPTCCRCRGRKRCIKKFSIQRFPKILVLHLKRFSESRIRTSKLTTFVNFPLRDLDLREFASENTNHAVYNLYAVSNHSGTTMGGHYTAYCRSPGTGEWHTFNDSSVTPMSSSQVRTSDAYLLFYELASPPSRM
In short: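 USP2 core (10 nM final) was preincubated with compound for 30 min at RT in Tris-HCl pH 8.0, CaCl2, beta-mercaptoethanol, CHAPS. Ub-CHOP2 and reporter substrate (25 nM final each) were added, and fluorescence (Ex 485/Em 531 nm) was read after 60 min.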
Potency means the concentration at half of the fitted maximal effect.

Activity change, negative = inhibition, inactive:
O=C(C[n+]1ccc(-c2cc(C(=O)Nc3cccc(C(F)(F)F)c3)c3ccccc3n2)cc1)c1cccc([N+](=O)[O-])c1 -8.79%
Cc1nc2ccccc2c2oc(C(=O)NCCN3CCN(C)CC3)cc12 2.15%
N#Cc1cccc(C(=O)N(CCc2ccccc2)Cc2cccs2)c1 -0.668%
COC(=O)c1[nH]c(=O)c2ccccc2c1OCc1ccccc1 -3.77%
Cn1c(C(=O)NCCN2CCOCC2)cc2c(=O)n(C)c3ccccc3c21 -0.508%
CCOC(=O)C(=O)Nc1nc(-c2ccc3c(c2)CCN3C(=O)C2CC2)c(C)s1 -0.268%
COc1ccc(CCNC(=O)Cc2cc(=O)[nH]c(=O)[nH]2)cc1OC 1.29%
CCOC(=O)N1CCN(C(=O)CN(c2cccc(C)c2)S(=O)(=O)c2ccccc2)CC1 -1.01%
O=C(CCS(=O)(=O)c1ccc(Br)s1)NC1CCCC1 -2.3%
CCCCc1ccc(/C=C2/C(=O)ON=C2c2ccccc2)s1 -0.0359%
CC(=O)Nc1ccc(Nc2cc(C)nc(Nc3ccc(NC(C)=O)cc3)n2)cc1 -0.465%
O=C(NC1CCCC1)C1C2C=CC(C2)C1C(=O)N1CCOCC1 (centres undefined) 4.55%
CCOC(=O)c1c(C)[nH]c(C(=O)COC(=O)CSC)c1C 2.27%
CCN1C(=O)CSc2ccc(C(=O)NC3CCCCC3)cc21 2.08%
CC1=NN(C(=O)c2csc(C)c2C)C(O)(C(F)(F)F)C1 (centres undefined) 7.72%
CCOc1ccc(Cn2c(=O)sc3ccccc32)cc1OC -0.436%
Cc1cc(C(=O)OCC(=O)c2cccc([N+](=O)[O-])c2)c2cccc(C)c2n1 -9.73%
CC(C)CC(c1nnnn1CC1CCCO1)N1CCN(c2nc3ccccc3s2)CC1 (centres undefined) -1.59%
Cc1ccc(C(=O)C(=S)N2CCOCC2)cc1 1.38%
CCOc1ccc2[nH]c(=O)c(CN(Cc3nnnn3Cc3ccco3)C3CCCCC3)cc2c1 -11.1%
O=C(O)CC1(CC(=O)Nc2ccc3ccccc3c2)CCCCC1 4.41%
CCOc1ccc(-c2ccc(/C=C3/C(=N)N4C(C)=CSC4=NC3=O)o2)c([N+](=O)[O-])c1 -9.31%
C[C@](N)(Cc1ccc(O)c(O)c1)C(=O)O -4.07%
COc1ccc(S(=O)(=O)N2CCCC2C(=O)NCc2cccs2)cc1 (centres undefined) 2.04%
CCc1cc2cccc(C)c2nc1SCC(=O)N1CCN(C(=O)c2ccco2)CC1 1.25%
CCOc1ccc(C(=O)c2ccc(OCC)c(N)c2)cc1N -1.17%
CNC(=O)NC(=O)CSc1ccc(NC(C)=O)cc1 -4.02%
CCNc1sc(C(=O)c2cccs2)c(N)c1-c1nc2ccccc2s1 -0.21%
O=C(c1ccccc1N(Cc1ccccc1)S(=O)(=O)c1ccccc1)N1CCOCC1 0.161%
Cn1c(C(=O)N2CCN(Cc3ccc4c(c3)OCO4)CC2)cc2sccc21 -0.858%
CC1CCN(CC(O)COc2cccc(F)c2)CC1 (centres undefined) 2.47%
COc1cccc(NC(=O)c2ccccc2-c2nc(-c3cccc(C)c3)no2)c1 1.17%
CCOC(=O)Nc1nnc(CCc2ccccc2)s1 -0.956%
CCCc1cc(=O)oc2cc(C)c(CN3CCCC3)c(O)c12 -1.5%
O=C(COc1ccccc1)N1CCN(C(=O)Cc2ccccc2)CC1 -1.37%
CC(C)(C)C1C=C(Sc2ccccc2)C(=O)O1 (centres undefined) -0.936%
CCc1nnc(NC(=O)CSc2nccn2-c2cccc(C)c2)s1 -0.395%
CCC(C)NC(=O)C1CN(S(=O)(=O)c2ccccc2)CCN1S(=O)(=O)c1ccccc1 (centres undefined) 3.46%

Potency, active:
Cc1ccc(NC(=O)c2cc(-c3ccco3)nc3ccccc23)cc1S(=O)(=O)N1CCOCC1 11.7 µM
